We go through 32 compounds from PubChem BioAssay (NCI).

Compounds without any hit were thinned out: in the full panel of roughly 83,000, 20% have a hit.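 Plates (96-well) were seeded with cells, treated with compound at one concentration, and incubated for 48 hours before percent growth was determined.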 The source made the active and inactive calls. The calls were made as follows: active = growth percent below 10; inactive = the rest.

The subject of the assay is PC-3 prostate. Nature of the assay: NCI-60 one-dose screen, 48 h (100 = growth as untreated, 0 = no growth, -100 = all killed). The settings on record: 10 µM unless noted.
`Cc1ccc(NC(=O)N[C@@H](Cc2cc(F)cc(F)c2)C(=O)NC2C(=O)N3CCC[C@H]3C(=O)N3CCCC[C@H]3C(=O)N[C@@H](C)C(=O)N3C[C@H](C)C[C@H]3C(=O)O[C@H]2C)c(F)c1` (some centres not stated): the growth is 15% (inactive).

As for `COc1ccc(/C=C/C(=O)c2nnn(-c3ccc(C(=O)O)cc3)c2C)cc1OC`, the growth is 97.7% (inactive).

For the compound `O=C(Nc1cc(F)cc2cccnc12)c1cnc(N2CCOCC2)cn1`, the growth was 62.9% (inactive).

With `COc1cc(/C=C2\SC(=O)NC2=O)ccc1OCC(=O)Nc1ccc(C(=O)/C=C/c2cc3ccccc3nc2Cl)cc1`, the growth was 82.1% (inactive).

On to `Nc1nc(-c2cccc([N+](=O)[O-])c2)c(N=Nc2ccccc2Cl)s1`, for which the growth was 64.9% (inactive).

As for `Oc1ccc(-c2nnc(SCc3ccc(O)c4ncccc34)o2)cc1`, the growth was 9.97% (active).

As for `C[C@H]1[C@H](C)CC[C@]2(COC(=O)c3cccnc3)CC[C@]3(C)C(=CC[C@@H]4[C@@]5(C)CCCNC(C)(C)[C@@H]5CC[C@]43C)[C@H]12`, the growth is 35.8% (inactive).

As for `O=c1[nH]c2cc(Cl)ccc2n1C1CCN(c2ccc3nnc(Cl)n3n2)CC1`, the growth is 82% (inactive).

As to `COc1ccc(N2CCN(C(=O)CSc3ccc(-c4nc5cc(C)c(C)cc5[nH]4)cn3)CC2)cc1`, the growth is 56.4% (inactive).

Take `Oc1ccc(CSc2nnc(-c3ccncc3)o2)c2cccnc12`: the growth was 12.7% (inactive).

In the case of `O=C(COc1ccc(/C=C2\SC(=O)NC2=O)cc1)Nc1ccc(C(=O)/C=C/c2cc3ccccc3nc2Cl)cc1`, the growth is 65.6% (inactive).

In the case of `O=C(Nc1cccc(Cl)c1)Nc1nc2ccc([N+](=O)[O-])cc2s1`, the growth is 6.96% (active).

In the case of `Cn1cc(-c2nn3cc(-c4cccnc4)nc3s2)c2cc(F)ccc21`, the growth is 79.4% (inactive).

Turning to `C/C(=N\NC(=S)Nc1ccc(Br)cc1)c1cc2ccccc2oc1=O`, the growth is 26.7% (inactive).

Turning to `O=C1[C@H]2Cc3c([nH]c4ccccc34)[C@@H](c3ccc(Cl)cc3)N2C(=O)CN1C1CCN(Cc2c(Cl)cccc2Cl)CC1`, the growth is 70.8% (inactive).

As for `O=C1[C@H]2Cc3c([nH]c4ccccc34)[C@@H](c3c(Cl)cccc3Cl)N2C(=O)CN1C1CCN(Cc2ccccc2)CC1`, the growth is 77.8% (inactive).

With `CC1=C2C(=C[C@@](C)(COS(N)(=O)=O)[C@@H]2O)C(=O)[C@](C)(O)C12CC2`, the growth is 58.5% (inactive).

For the compound `CC1(COc2ccc3ncc(C#Cc4cncc(C(=O)Nc5cc(C(C)(C)C)on5)c4)n3n2)COC1`, the growth was 43.4% (inactive).

For `O=C(/C=C1\C=CN(CCCCO)c2ccccc21)n1ccc2ccccc21`, the growth is 107% (inactive).

As to `Cc1cc(NS(=O)(=O)c2ccc(-c3cnc(C4CC4)o3)cc2)ccc1I`, the growth was 22.7% (inactive).

For `CS(=O)(=O)c1ccc2c(c1)c1c(n2S(=O)(=O)c2ccc(Cl)cc2)CCCC1`, the growth was 30.7% (inactive).

As to `CN(C)C(=O)c1ccccc1-n1cnc2ccccc2c1=O`, the growth was 97.2% (inactive).

For `O=C(Nc1cc(Cl)cc(Cl)c1)Nc1nc2ccc([N+](=O)[O-])cc2s1`, the growth was 7.99% (active).

For the compound `C#C[C@]1(O)CC[C@H]2[C@@H]3CC=C4c5sc(Nc6ccc(OC)nc6)nc5CC[C@]4(C)[C@H]3CC[C@@]21C`, the growth was 29.9% (inactive).

As for `CCOc1ccc2nc(NC(=O)Nc3ccccc3C)sc2c1`, the growth was 57.6% (inactive).

Turning to `CN(c1ccc(Br)cc1)S(=O)(=O)c1ccc(-c2cnc(C3CC3)o2)cc1`, the growth was 22.4% (inactive).

`CCNC(=NCCCN(C)C)N/C(N)=N/c1nc2ccccc2s1`: the growth is 80.3% (inactive).

For the compound `Cc1cc(Cl)cc(NS(=O)(=O)c2ccc(-c3cnc(C4CC4)o3)cc2)c1`, the growth is 17.4% (inactive).

Turning to `N/C(=N\c1nc2ccc([N+](=O)[O-])cc2s1)C(Cl)(Cl)Cl`, the growth is 49.1% (inactive).

In the case of `CS(=O)c1nccc(-c2c(-c3ccc(F)c(OCCc4ccc(F)cc4)c3)nc3sccn23)n1` (configuration not stated), the growth was 60.5% (inactive).

Take `CN(c1ccc(F)cc1)S(=O)(=O)c1ccc(-c2cnc(C3CC3)o2)cc1`: the growth is 17.8% (inactive).

With `Cc1cn(-c2cc(NC(=O)c3cncc(C#Cc4cnc5ccc(OCCCS(C)(=O)=O)nn45)c3)cc(C(F)(F)F)c2)cn1`, the growth is 52.8% (inactive).
